Test results as given in PubChem BioAssay (Tox21).
Values joined by “and” are separate entries in the source; they are usually repeats but may differ in a detail not shown here. Identical values can stand only once. Records with an inconclusive call do not appear. A call without a number means that no potency is given here. A structure can be active in one record and inactive in another. Active and inactive are the calls of the source. Unless noted, calls follow the shape of the dose curve; as a rule, active = well fitted curve in the direction sought with a large enough effect in the repeat runs; inconclusive = weak or mixed curves; inactive = no such curve, though single readings can be large; an effect the other way counts as inactive or inconclusive.

Tests used:
[1] = qHTS assay to identify small molecule agonists of the sonic hedgehog signaling (Shh) pathway (AID 1259368; calls by dose curve;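 also: NIH/3T3-derived 3T3Gli1-Luc cells carrying a stable Gli1-driven firefly luciferase reporter; series mostly up to about 92 µM; nearly all actives have a fitted effect of over 15% in size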)
Summary of the method: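 Cells of a mouse NIH/3T3 clone stably expressing luciferase under the Gli1 transcriptional response element are exposed to test chemicals for 24 hr at 37 C. Pathway activation is detected as a rise in luminescence.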

[2] = qHTS assay to identify small molecule antagonists of the sonic hedgehog signaling (Shh) pathway (AID 1259369; calls by dose curve; also: nearly all actives have a fitted effect of over 45% in size; also: potency is read from the fitted curve at half-maximal effect)
Summary of the method: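 Cells are plated and held 4hr at 37 C, compounds (DMSO) are pinned in, conditioned medium is added to stimulate the pathway, and after 24hr luciferase reagent is added for 30min before luminescence is read.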

[3] = molecular target: Estrogen receptor beta (Homo sapiens) (UniProt Q92731); experiment: qHTS assay to identify small molecule agonists of the estrogen receptor beta (ER-beta) signaling pathway (AID 1259377; active = well fitted activation curve with a large enough effect in the signal ratio in the repeat runs, not every such curve was filed as active; the % refers to the signal ratio)
Sequence of Estrogen receptor beta (Homo sapiens) (Q92731 whole entry, looked up): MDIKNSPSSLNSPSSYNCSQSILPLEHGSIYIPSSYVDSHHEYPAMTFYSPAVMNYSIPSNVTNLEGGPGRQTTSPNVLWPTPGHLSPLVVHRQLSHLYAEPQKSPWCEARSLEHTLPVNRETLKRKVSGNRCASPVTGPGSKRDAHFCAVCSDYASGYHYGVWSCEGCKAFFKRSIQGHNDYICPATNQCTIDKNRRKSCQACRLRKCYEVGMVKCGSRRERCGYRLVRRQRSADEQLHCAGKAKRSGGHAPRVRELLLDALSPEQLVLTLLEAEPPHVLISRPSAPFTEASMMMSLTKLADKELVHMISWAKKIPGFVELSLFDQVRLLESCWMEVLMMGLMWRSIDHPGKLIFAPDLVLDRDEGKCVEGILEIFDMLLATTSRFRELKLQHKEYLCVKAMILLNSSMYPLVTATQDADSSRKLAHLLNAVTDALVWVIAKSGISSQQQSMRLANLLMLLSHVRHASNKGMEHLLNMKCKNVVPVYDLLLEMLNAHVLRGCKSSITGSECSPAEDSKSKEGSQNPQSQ
Summary of the method: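 ER-beta-UAS-bla HEK293T cells in medium with 2% charcoal-stripped FBS were exposed to compounds for 16 h at 37C. Beta-lactamase reporter activity was read as fluorescence after 2 h with LiveBLAzer B/G FRET substrate at room temperature.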

[4] = molecular target: Estrogen receptor beta (Homo sapiens) (UniProt Q92731); experiment: qHTS assay to identify small molecule antagonists of the estrogen receptor beta (ER-beta) signaling pathway (AID 1259378; active = well fitted inhibition curve with a large enough effect in the signal ratio in the repeat runs, not every such curve was filed as active; the % refers to the signal ratio)
Summary of the method: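 Antagonist mode: compounds added to beta-lactamase reporter HEK293T ER-beta-UAS cells stimulated with E2 (1nM final), 16 hr at 37C. LiveBLAzer B/G FRET substrate, 2 hours room temperature, fluorescence read-out.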

[5] = qHTS assay to identify small molecule agonists of the estrogen receptor beta (ER-beta) signaling pathway - cell viability counter screen (AID 1259380); also: nearly all actives have a fitted effect of over 30% in size; also: potency is read from the fitted curve at half-maximal effect
Summary of the method: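 Cytotoxicity is measured in parallel with the reporter screen: after 16 hr compound exposure at 37C and a 2 hr LiveBLAzer step, CellTiter-Glo is added to the same ER-beta-UAS-bla HEK293T wells and luminescence read after 30 min.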

[6] = qHTS assay to identify small molecule antagonists of the estrogen receptor beta (ER-beta) signaling pathway - cell viability counter screen (AID 1259382);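 also: HEK293T cells carrying ER-beta-UAS-bla reporter stimulated with estradiol; series mostly up to about 92 µM; nearly all actives have a fitted effect of over 55% in size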
Summary of the method: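 Cytotoxicity counter screen multiplexed with the beta-lactamase antagonist assay: GripTite HEK293T ER-beta-bla cells were treated 16 hr with test chemicals in the presence of 1nM 17-beta-estradiol, and viability was measured by CellTiter-Glo.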

[7] = qHTS assay to identify small molecule agonists or antagonists of the thyroid stimulating hormone receptor (TSHR) signaling pathway - wild type cell line counter screen (AID 1259384; calls by dose curve)
Summary of the method: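 Counter screen in untransfected Hek293: compounds (15-point titration, triplicate) plus phosphodiesterase inhibitor Ro20-1724 added after 18 h plating; 30 min RT. Intracellular cAMP via competitive d2/cryptate immunoassay, 1 h incubation.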

[8] = molecular target: Thyrotropin receptor (Homo sapiens) (UniProt P16473); experiment: qHTS assay to identify small molecule antagonists of the thyroid stimulating hormone receptor (TSHR) signaling pathway (AID 1259385; calls by dose curve; also: nearly all actives have a fitted effect of over 20% in size)
Sequence of Thyrotropin receptor (Homo sapiens) (P16473 whole entry, looked up): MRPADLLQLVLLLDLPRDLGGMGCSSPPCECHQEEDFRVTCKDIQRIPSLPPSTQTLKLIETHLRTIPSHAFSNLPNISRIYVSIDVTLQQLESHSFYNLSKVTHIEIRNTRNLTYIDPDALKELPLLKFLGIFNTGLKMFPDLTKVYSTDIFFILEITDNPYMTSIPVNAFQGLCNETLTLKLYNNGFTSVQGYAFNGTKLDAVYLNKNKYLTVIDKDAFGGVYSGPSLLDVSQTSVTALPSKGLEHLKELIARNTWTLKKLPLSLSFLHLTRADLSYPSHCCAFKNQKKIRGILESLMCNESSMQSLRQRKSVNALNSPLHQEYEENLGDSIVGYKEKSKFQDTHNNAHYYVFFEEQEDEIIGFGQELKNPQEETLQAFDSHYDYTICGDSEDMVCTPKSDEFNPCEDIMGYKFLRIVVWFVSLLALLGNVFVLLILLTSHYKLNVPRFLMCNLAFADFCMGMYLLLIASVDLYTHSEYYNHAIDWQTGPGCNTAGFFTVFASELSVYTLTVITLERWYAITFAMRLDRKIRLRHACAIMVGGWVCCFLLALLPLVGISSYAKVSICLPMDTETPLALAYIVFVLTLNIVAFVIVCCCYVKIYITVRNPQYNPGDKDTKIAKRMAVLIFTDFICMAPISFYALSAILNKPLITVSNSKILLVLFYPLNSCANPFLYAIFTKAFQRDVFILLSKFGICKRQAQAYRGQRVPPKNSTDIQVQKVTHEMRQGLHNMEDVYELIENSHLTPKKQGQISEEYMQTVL
Summary of the method: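 Antagonist mode: compound-treated TSHR-expressing HEK293 cells were stimulated with 1.5 ng/mL TSH (final) in presence of Ro20-1724 for 30 min at RT. HTRF cAMP detection after 1 h; each compound tested at 15 concentrations, triplicate.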

[9] = qHTS assay to identify small molecule agonists of the estrogen receptor alpha (ER-alpha) signaling pathway in the presence of an antagonist - cell viability counter screen (AID 1259386);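 also: cells exposed to compounds for 22 h at 37 °C before the viability read; nearly all actives have a fitted effect of over 30% in size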; also: potency is read from the fitted curve at half-maximal effect
Summary of the method: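 Cytotoxicity was measured in parallel with the ERE-luciferase agonist screen, in the same wells. The cells were VM7Luc4E2, which endogenously express ER-alpha, and treatment was with compounds plus 10.0nM ICI-182,780 for 22hr.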

[10] = molecular target: Progesterone receptor (Homo sapiens) (UniProt P06401); experiment: qHTS assay to identify small molecule agonists of the progesterone receptor (PR) signaling pathway (AID 1346784; calls by dose curve; also: nearly all actives have a fitted effect of over 30% in size)
Sequence of Progesterone receptor (Homo sapiens) (P06401 whole entry, looked up): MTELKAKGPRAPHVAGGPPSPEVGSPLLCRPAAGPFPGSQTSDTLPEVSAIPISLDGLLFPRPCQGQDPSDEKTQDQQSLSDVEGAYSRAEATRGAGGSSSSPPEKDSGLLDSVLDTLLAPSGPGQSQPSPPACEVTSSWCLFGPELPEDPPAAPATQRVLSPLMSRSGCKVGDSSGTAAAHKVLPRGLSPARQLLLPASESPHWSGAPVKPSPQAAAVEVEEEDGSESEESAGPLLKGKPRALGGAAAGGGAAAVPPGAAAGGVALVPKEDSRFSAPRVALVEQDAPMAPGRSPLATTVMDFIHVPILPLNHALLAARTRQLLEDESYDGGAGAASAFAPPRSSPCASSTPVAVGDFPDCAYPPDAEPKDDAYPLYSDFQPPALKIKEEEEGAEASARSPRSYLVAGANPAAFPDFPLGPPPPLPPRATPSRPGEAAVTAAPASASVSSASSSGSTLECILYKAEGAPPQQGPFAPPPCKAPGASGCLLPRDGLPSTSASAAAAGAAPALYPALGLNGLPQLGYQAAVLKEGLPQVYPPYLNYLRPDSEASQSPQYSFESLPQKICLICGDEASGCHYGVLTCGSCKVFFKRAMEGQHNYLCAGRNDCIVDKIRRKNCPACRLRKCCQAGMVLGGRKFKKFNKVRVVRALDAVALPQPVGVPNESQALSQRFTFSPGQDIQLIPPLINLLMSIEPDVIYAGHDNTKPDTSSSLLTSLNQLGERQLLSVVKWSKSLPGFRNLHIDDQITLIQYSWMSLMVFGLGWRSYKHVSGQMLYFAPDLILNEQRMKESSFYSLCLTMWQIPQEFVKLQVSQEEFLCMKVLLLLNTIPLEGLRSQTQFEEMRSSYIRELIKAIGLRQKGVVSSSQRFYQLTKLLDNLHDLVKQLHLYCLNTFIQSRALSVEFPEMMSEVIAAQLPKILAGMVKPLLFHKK
Summary of the method: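 PR-UAS-bla HEK 293T cells (beta-lactamase reporter under UAS) in 2% charcoal-stripped FBS, dosed with 23 nL compound after 6 hr, incubated 16hr at 37C. LiveBLAzer B/G FRET substrate added, fluorescence read after 2 hours.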

[11] = molecular target: Progesterone receptor (Homo sapiens) (UniProt P06401); experiment: qHTS assay to identify small molecule antagonists of the progesterone receptor (PR) signaling pathway (AID 1346795; active = well fitted inhibition curve with a large enough effect in the signal ratio in the repeat runs, not every such curve was filed as active; the % refers to the signal ratio; also: potency is read from the fitted curve at half-maximal effect)
Summary of the method: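 PR-UAS-bla HEK293T cells with beta-lactamase reporter under UAS control, in 2% charcoal-stripped FBS, treated with compounds plus 1 nM promegestone (R5020, final) for 16 hr at 37C. Read-out: FRET beta-lactamase substrate fluorescence after 2 hr at room temperature.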

[12] = qHTS assay to identify small molecule antagonists of the progesterone receptor (PR) signaling pathway - cell viability counter screen (AID 1346798); also: series mostly up to about 92 µM; nearly all actives have a fitted effect of over 50% in size
Summary of the method: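 PR-UAS-bla HEK293T cells, 3,000/well in 2% charcoal-stripped FBS medium, dosed with compounds plus R5020 agonist and incubated 16 h at 37C. Viability then measured in the same wells by CellTiter-Glo luminescence after 30 min at RT.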

[13] = qHTS assay to identify small molecule agonists of the progesterone receptor (PR) signaling pathway - cell viability counter screen (AID 1346799; calls by dose curve; also: nearly all actives have a fitted effect of over 45% in size)
Summary of the method: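 Counter screen in the PR-UAS-bla HEK293T wells (2% charcoal-stripped FBS, 16 h compound exposure at 37 C) after the bla read. CellTiter-Glo added, 30 min at room temperature, luminescence read as cell viability.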

[14] = qHTS assay to identify small molecule antagonists of the TGF-beta/Smad signaling pathway - cell viability counter screen (AID 1346824); also: nearly all actives have a fitted effect of over 50% in size
Summary of the method: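 Cytotoxicity counter-screen run in the same wells as the beta-lactamase Smad reporter read: CellTiter-Glo luminescence after 30 min at room temperature. HEK 293T SBE-bla cells had 5 hr compound exposure at 37 C with TGF-beta1 (0.25 ng/mL stock).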

[15] = qHTS assay to identify small molecule agonists of the TGF-beta/Smad signaling pathway - cell viability counter screen (AID 1346829); also: top concentration of the series differs between compounds; nearly all actives have a fitted effect of over 45% in size
Summary of the method: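 Luminescence from CellTiter-Glo, read after a 30 min room-temperature incubation, gives cell viability of SBE-bla HEK 293T cells treated 5 hr with compounds at 37 C.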

[16] = qHTS assay to identify small molecule agonists of the TGF-beta/Smad signaling pathway (AID 1346859; active = well fitted activation curve with a large enough effect in the signal ratio in the repeat runs, not every such curve was filed as active; the % refers to the signal ratio; also: series mostly up to about 77 µM)
Summary of the method: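 SBE-bla HEK293T cells plated overnight, then compound exposure for 5 h at 37 C. Beta-lactamase reporter read with LiveBLAzer B/G FRET substrate after 2 h at room temperature, fluorescence at 405 nm excitation, 460/530 nm emission.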

[17] = molecular target: Thyrotropin-releasing hormone receptor (Homo sapiens) (UniProt P34981); experiment: qHTS assay to identify small molecule antagonists of the thyrotropin-releasing hormone receptor (TRHR) signaling pathway (AID 1346877; active = well fitted inhibition curve with a large enough effect in the repeat runs, not every such curve was filed as active; also: series mostly up to about 51 µM)
Sequence of Thyrotropin-releasing hormone receptor (Homo sapiens) (P34981 whole entry, looked up): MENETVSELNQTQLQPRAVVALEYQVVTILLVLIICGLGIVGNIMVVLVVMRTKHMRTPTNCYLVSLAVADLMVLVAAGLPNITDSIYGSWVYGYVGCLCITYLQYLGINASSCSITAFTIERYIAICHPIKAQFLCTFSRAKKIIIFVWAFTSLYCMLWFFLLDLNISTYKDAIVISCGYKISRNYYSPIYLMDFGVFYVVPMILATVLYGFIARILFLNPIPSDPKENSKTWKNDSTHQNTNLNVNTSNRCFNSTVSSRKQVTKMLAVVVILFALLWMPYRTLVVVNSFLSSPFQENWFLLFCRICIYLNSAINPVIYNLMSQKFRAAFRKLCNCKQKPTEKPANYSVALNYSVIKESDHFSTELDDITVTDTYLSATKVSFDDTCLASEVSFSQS
Summary of the method: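 Antagonism is measured as suppression of the calcium response to 1 nM TRH in TRHR-HEK293 cells that have been dye-loaded for 2 h at 37 °C after overnight plating. Each compound is tested at 15 concentrations in triplicate.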

[18] = qHTS assay to identify small molecule agonists of the androgen receptor (AR) signaling pathway in the presence of an antagonist - cell viability counter screen (AID 1259379);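 also: MDA-kb2 human breast cancer cells carrying an MMTV luciferase reporter; series mostly up to about 92 µM; nearly all actives have a fitted effect of over 25% in size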
Summary of the method: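 Cytotoxicity is assessed by CellTiter-Fluor in MDA-kb2 cells carrying an MMTV-driven luciferase reporter. Cells receive 3.0uM nilutamide plus compounds at 15 concentrations and incubate 16 hr at 37C without CO2 before fluorescence reading.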

[19] = molecular target: Estrogen receptor (Homo sapiens) (UniProt P03372); experiment: qHTS assay to identify small molecule agonists of the estrogen receptor alpha (ER-alpha) signaling pathway in the presence of an antagonist (AID 1259383; calls by dose curve; also: top concentration of the series differs between compounds; nearly all actives have a fitted effect of over 15% in size)
Sequence of Estrogen receptor (Homo sapiens) (P03372 whole entry, looked up): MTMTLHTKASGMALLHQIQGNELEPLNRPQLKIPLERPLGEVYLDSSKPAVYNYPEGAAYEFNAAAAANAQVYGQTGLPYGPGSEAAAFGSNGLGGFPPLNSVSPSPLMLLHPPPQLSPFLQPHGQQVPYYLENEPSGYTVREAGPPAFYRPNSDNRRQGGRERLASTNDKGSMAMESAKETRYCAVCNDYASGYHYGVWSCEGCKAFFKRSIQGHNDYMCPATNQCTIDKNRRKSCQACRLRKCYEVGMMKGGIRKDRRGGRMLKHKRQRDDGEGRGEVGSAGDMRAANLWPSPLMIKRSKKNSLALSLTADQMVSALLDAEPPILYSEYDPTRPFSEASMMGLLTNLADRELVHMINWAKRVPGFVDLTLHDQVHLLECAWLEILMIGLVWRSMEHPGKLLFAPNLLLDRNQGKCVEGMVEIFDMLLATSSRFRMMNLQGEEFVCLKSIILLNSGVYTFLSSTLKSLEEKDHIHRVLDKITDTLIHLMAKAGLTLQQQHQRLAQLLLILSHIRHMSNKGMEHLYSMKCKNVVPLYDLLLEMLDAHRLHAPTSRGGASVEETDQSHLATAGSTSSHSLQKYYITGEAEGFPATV
Summary of the method: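 Agonist-mode confirmation in the presence of the ER antagonist ICI-182,780 at 10.0nM final. Breast-derived VM7Luc4E2 reporter cells were exposed to compounds for 22hr, and ERE-driven luciferase was quantified by luminescence.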

[20] = molecular target: Androgen receptor (Homo sapiens) (UniProt P10275); experiment: qHTS assay to identify small molecule agonists of the androgen receptor (AR) signaling pathway in the presence of an antagonist (AID 1259381; calls by dose curve; also: nearly all actives have a fitted effect of over 15% in size)
Sequence of Androgen receptor (Homo sapiens) (P10275 whole entry, looked up): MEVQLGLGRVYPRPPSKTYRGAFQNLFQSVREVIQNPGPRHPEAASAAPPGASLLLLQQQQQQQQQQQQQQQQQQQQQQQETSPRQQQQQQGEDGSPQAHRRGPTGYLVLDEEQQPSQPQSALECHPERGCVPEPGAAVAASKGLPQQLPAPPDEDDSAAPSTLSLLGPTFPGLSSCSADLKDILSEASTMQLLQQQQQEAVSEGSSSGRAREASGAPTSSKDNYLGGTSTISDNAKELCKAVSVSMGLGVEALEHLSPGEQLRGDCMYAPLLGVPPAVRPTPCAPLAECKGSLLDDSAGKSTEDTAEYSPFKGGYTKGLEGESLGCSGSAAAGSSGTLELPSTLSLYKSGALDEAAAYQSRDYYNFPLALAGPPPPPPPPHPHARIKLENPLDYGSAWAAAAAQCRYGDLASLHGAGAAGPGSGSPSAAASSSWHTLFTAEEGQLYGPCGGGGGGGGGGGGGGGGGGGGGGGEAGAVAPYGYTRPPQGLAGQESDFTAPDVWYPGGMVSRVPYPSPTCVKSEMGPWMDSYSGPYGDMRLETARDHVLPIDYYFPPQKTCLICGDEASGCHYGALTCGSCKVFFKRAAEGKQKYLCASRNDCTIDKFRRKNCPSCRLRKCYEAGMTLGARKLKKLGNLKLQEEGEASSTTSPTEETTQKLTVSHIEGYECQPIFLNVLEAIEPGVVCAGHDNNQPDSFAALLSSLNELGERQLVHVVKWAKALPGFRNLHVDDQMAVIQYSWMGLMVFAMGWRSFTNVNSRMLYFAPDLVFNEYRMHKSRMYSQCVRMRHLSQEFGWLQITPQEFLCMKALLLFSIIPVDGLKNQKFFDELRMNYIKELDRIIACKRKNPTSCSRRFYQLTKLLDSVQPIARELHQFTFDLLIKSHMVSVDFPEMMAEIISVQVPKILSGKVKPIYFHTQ
Summary of the method: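 Agonist-mode confirmation screen: human MDA-kb2 cells stably expressing luciferase under an MMTV promoter bearing AR and GR response elements, co-treated with 3.0uM nilutamide (final). Luminescence measured after 16hr compound incubation.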

| SMILES | outcome [1] | Potency [2] | Potency [3] | outcome [4] | Potency [5] | outcome [6] | outcome [7] | outcome [8] | Potency [9] | Potency [10] | Potency [11] | Potency [12] | outcome [13] | Potency [14] | Potency [15] | outcome [16] | outcome [17] | Potency [18] | outcome [19] | outcome [20] |
| --- | --- | --- | --- | --- | --- | --- | --- | --- | --- | --- | --- | --- | --- | --- | --- | --- | --- | --- | --- | --- |
| O=C(O)c1cc(Oc2ccc(C(F)(F)F)cc2Cl)ccc1[N+](=O)[O-] | inactive | inactive | inactive | inactive | inactive | inactive | inactive | inactive | inactive | inactive | inactive | inactive | inactive | inactive | inactive | inactive | inactive |  |  |  |
| COC(=O)Nc1cccc(OC(=O)Nc2cccc(C)c2)c1 | inactive | inactive | inactive | inactive | inactive | inactive |  |  | inactive | inactive | inactive | inactive | inactive | inactive | inactive | inactive |  | inactive |  |  |
| CNc1cnn(-c2cccc(C(F)(F)F)c2)c(=O)c1Cl | inactive | inactive | inactive | inactive | inactive | inactive |  |  | inactive | inactive | inactive | inactive | inactive | inactive | inactive | inactive | inactive |  |  |  |
| COP(=S)(OC)Oc1ccc(SC)c(C)c1 | inactive | inactive | inactive | inactive | inactive | inactive |  |  | inactive | inactive | 13.5 µM (active) | inactive | inactive | inactive | inactive | inactive | inactive |  | inactive |  |
| CC(=O)/C=C/c1ccccc1 | inactive | inactive | inactive | inactive | inactive | inactive | inactive | inactive | inactive | inactive | inactive | inactive | inactive | inactive | inactive | inactive | inactive |  |  |  |
| CN(C)C(=O)C(c1ccccc1)c1ccccc1 | inactive | inactive | inactive | inactive | inactive | inactive |  |  | inactive | inactive | inactive | inactive | inactive | inactive | inactive | inactive | inactive |  |  |  |
| FC(F)(F)c1ccc(Cl)cc1 | inactive | inactive | inactive | inactive | inactive | inactive | inactive | inactive | inactive | inactive | inactive | inactive | inactive | inactive | inactive | inactive | inactive |  | inactive |  |
| O=S(=O)(O)OOS(=O)(=O)O | inactive | inactive | inactive | inactive | inactive | inactive |  |  | inactive | inactive | inactive | inactive | inactive | inactive | inactive | inactive | inactive | inactive |  |  |
| O=C(O)C(Br)Br | inactive | inactive | inactive | inactive | inactive | inactive |  |  | inactive | inactive | inactive | inactive | inactive | inactive | inactive | inactive | inactive |  | inactive |  |
| Oc1c(Br)cc(Br)cc1Br | inactive | inactive | inactive |  | 21.7 µM (active) and inactive | inactive | inactive | inactive | inactive | inactive |  | inactive |  | inactive | inactive | inactive | inactive | inactive | inactive |  |
| CN(C)CCC#N | inactive | inactive | inactive | inactive | inactive | inactive |  |  | inactive | inactive | inactive | inactive | inactive | inactive | inactive | inactive | inactive |  | inactive |  |
| CC(C)CCCCCCOC(=O)c1ccccc1C(=O)OCCCCCCC(C)C | inactive | inactive |  |  | inactive | inactive | inactive | inactive | inactive | inactive | inactive | inactive | inactive | inactive | inactive | inactive | inactive | inactive | inactive | inactive |
| CC(C)(C)C(=O)CCl | inactive | inactive | inactive | inactive | inactive | inactive | inactive | inactive | inactive | inactive | inactive | inactive | inactive | inactive | inactive | inactive | inactive |  | inactive | inactive |
| N#CN=C(N)N | inactive | inactive | inactive | inactive | inactive | inactive | inactive | inactive | inactive | inactive | inactive | inactive | inactive | inactive | inactive | inactive | inactive |  | inactive |  |
| Nc1ccc(N)cc1 | inactive | 54.7 µM (active) and 48.6 µM (active) and inactive | inactive | inactive | inactive | inactive | inactive |  | 54.7 µM (active) and 54.5 µM (active) | inactive | inactive | inactive | inactive | inactive | inactive | inactive | inactive | inactive |  |  |
| N#Cc1cccc(C#N)c1 | inactive | inactive | inactive | inactive | inactive | inactive | inactive | inactive | inactive | inactive | inactive | inactive | inactive | inactive | inactive | inactive | inactive |  |  |  |
| CN(C)C(=O)Nc1cccc(C(F)(F)F)c1 | inactive | inactive | inactive | inactive | inactive | inactive | inactive | inactive | inactive | inactive | inactive | inactive | inactive | inactive | inactive | inactive | inactive |  |  |  |
